# Source: PubChem BioAssay (NCI)
# About 79,000 compounds went through this panel and 15% of them were active in at least one assay; those are over-represented in the sample as a whole. A number with no mark means an inactive call. The source made the active and inactive calls. No stated cut-off is given here; in the data, active means growth inhibition above about 70%; inactive means the rest.
# What was measured:
# [1] = NCI Yeast Anticancer Drug Screen. Data for the rad50 strain (AID 155);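 further: 0% = growth of vehicle-only cultures of the same strain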; details: S. cerevisiae rad50 strain growth inhibition; at 50.0 µM; stronger effect = higher value
# Outline: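 Compounds were tested on a yeast strain with an engineered DNA damage repair alteration; the reported value is growth inhibition normalised to vehicle treatment.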
# [2] = NCI Yeast Anticancer Drug Screen. Data for the mec2-1 strain (AID 157); details: S. cerevisiae mec2-1 strain, at 50.0 µM, stronger effect = higher value
# Outline: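 Mutant yeast (mec2-1) grown with compound; growth inhibition relative to vehicle control reported.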
# [3] = NCI Yeast Anticancer Drug Screen. Data for the sgs1 mgt1 strain (AID 161);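 further: 0% = growth of cultures given vehicle only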; details: S. cerevisiae sgs1 mgt1 strain, at 50.0 µM, stronger effect = higher value
# Outline: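 Growth of a repair-deficient yeast mutant was monitored after compound treatment and expressed as inhibition relative to vehicle-treated cultures.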
# [4] = NCI Yeast Anticancer Drug Screen. Data for the cln2 rad14 strain (AID 165);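 further: 0% = growth equal to vehicle treated cultures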; details: S. cerevisiae cln2 rad14 strain, at 50.0 µM, stronger effect = higher value
# Outline: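 Readout is yeast growth inhibition versus vehicle-treated controls, using a strain with cln2 and rad14 alterations exposed to compound.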
# [5] = NCI Yeast Anticancer Drug Screen. Data for the bub3 strain (AID 167); details: S. cerevisiae bub3 mutant strain, at 50.0 µM, stronger effect = higher value
# Outline: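 Growth of a checkpoint-deficient yeast mutant is measured after compound exposure. Values represent inhibition relative to vehicle.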
# [6] = NCI Yeast Anticancer Drug Screen. Data for the mlh1 rad18 strain (AID 175); details: S. cerevisiae mlh1 rad18 strain growth inhibition; at 50.0 µM; stronger effect = higher value
# Outline: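 Genetically defined yeast (DNA repair-deficient) exposed to compounds; growth inhibition determined relative to vehicle.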
Structure (SMILES),growth inhibition [1],growth inhibition [2],growth inhibition [3],growth inhibition [4],growth inhibition [5],growth inhibition [6]
C[C@]12CC[C@@H]3C4=CC(=O)CC[C@@H]4CC[C@H]3[C@@H]1CC[C@@H]2O,-4.3%,-12.1%,5.2%,-8.45%,4.8%,-2.75%
Cc1cc(C)cc(OP(=O)(Oc2cc(C)cc(C)c2)Oc2cc(C)cc(C)c2)c1,-13.3%,-24.6%,5.45%,-3.65%,1.7%,-5.25%
Clc1ccc(C2CC3CCCCN3O2)cc1 (stereo not given),13.6%,3%,5.9%,-1.1%,11.6%,5.45%
Oc1ccc(Br)cc1,1.15%,-18.1%,-14.4%,-14.3%,-15.1%,-6.5%
COc1ccc(CCN2CCOCC2)cc1,31.9%,2.15%,47.8%,9.25%,34%,34.2%
O=C1C(Br)=C(N2CC2)C(=O)C(Br)=C1N1CC1,96% (active),88% (active),90.5% (active),79.2% (active),39%,97% (active)
CC(C)=NNC1=NC(C)(C)P(=O)(N2CCCC2C(=O)O)S1 (stereo not given),0.8%,-12.4%,-0.45%,-2.3%,5.25%,-9.2%
CCOC(=O)c1c(SC)nc(-c2ccc(Cl)cc2)sc1=N,18.4%,19.6%,24.8%,25.9%,28.1%,-19.7%
O=C(O)C(O)CO.[Pb] (stereo not given),-1.95%,0.35%,-2.5%,12.4%,-15.7%,9.85%
NC(=O)C[N+](=O)[O-],-16.9%,17%,-11.4%,11%,-2.35%,-2.2%
CCOP(=O)(CC(=O)C1CC1)OCC,-28.8%,-20.5%,-26.2%,-21.9%,-20.9%,-43.1%
O=C(O)CCCO,-13.8%,-20.3%,-23.9%,3.3%,1.45%,-10.4%
CCOC(=O)C1C(c2ccco2)C2(C#N)C(=N)OC1(C)C2(C#N)C#N (stereo not given),3.45%,12.3%,-39.5%,-0.9%,-36.8%,-52%
CC12CC/C(=N/NC(=O)Cc3c[nH]c4ccccc34)C=C1CCC1C2CCC2(C)C(OC(=O)c3ccccc3)CCC12 (stereo not given),35.8%,28.6%,24.1%,0.65%,3.3%,34.8%
N/C(=N\NC(=O)c1ccc([N+](=O)[O-])cc1)N[N+](=O)[O-],-11.1%,-12.2%,-3.65%,28.8%,11.2%,1.75%
ClCCCCBr,17.6%,-14.2%,20.4%,13.5%,2.4%,18.8%
O=[N+]([O-])c1cc(S(=O)(=O)F)cc(Cl)c1S,98.9% (active),99% (active),98.8% (active),90.5% (active),98.8% (active),98.8% (active)
CC(=O)Cc1ccc(C)cc1,-40.4%,-41.8%,-29.5%,7.3%,-44.5%,-20.3%
CC1(C)COP(=S)(SCCC#N)OC1,-38.8%,-7.1%,0.95%,-29.4%,12.8%,-0.55%
O=C(Nc1ccccc1)N(C1=NCC(CI)S1)c1ccc(F)cc1F (stereo not given),18.3%,6.75%,-6.95%,7.7%,2.95%,-40.1%
